Data on twelve sequences can be found in PMC11006913.

Test in all cases: PBM; 200 nM protein, PBS
Common to all, as to settings: dsDNA, one strand shown

In experiment [1] the target is PRRX1 (Homo sapiens, UniProt P54821 80-166, F113S).
A further experiment deals with HOXB6 (Homo sapiens, UniProt P17509 132-218, K202E).
Experiment [2] has as its target T1, PAX4 (Homo sapiens, UniProt O43316 9-242, R200K).
T1 sequence: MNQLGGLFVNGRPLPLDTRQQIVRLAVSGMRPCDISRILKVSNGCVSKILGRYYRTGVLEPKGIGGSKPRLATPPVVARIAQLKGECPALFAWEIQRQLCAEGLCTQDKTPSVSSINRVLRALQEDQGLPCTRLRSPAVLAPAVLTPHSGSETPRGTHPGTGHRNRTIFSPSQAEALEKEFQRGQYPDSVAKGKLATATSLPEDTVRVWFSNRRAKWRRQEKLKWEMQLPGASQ

Experiment [3] addresses T2, PAX4 (Homo sapiens, UniProt O43316 9-242).
T2 sequence: T1 sequence with K192R

Experiment [4] addresses T3, PAX4 (Homo sapiens, UniProt O43316 9-242, R200Q).
T3 sequence: T1 sequence with K192Q

For experiment [5], the target named is T4, PAX4 (Homo sapiens, UniProt O43316 9-242, F177V).
T4 sequence: T1 sequence with F169V, K192R

The target of experiment [6] is T5, PAX4 (Homo sapiens, UniProt O43316 9-242, F177Y).
T5 sequence: T1 sequence with F169Y, K192R

Experiment [7] concerns the target T6, PAX4 (Homo sapiens, UniProt O43316 9-242, R227W).
T6 sequence: T1 sequence with K192R, R219W

In a further experiment the target is T7, NKX2-6 (Homo sapiens, UniProt A6NCS4 118-204, R150C).
T7 sequence: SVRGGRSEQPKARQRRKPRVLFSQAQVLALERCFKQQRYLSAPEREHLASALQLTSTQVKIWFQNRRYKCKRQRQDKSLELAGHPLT

The target of experiment [8] is PRRX1 (Homo sapiens, UniProt P54821 80-166).
PRRX1 (Homo sapiens, UniProt P54821 80-166), sequence (P54821 80-166): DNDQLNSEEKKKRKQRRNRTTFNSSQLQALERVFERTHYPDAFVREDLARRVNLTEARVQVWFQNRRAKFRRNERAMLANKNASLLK
For a further experiment, the target named is PITX2 (Homo sapiens, UniProt Q99697 72-157).

Where a chain is given by its changes, count along the chain named.

PRRX1 (Homo sapiens, UniProt P54821 80-166, F113S), sequence (P54821 80-166 F113S): as the sequence (P54821 80-166) above, with F34S counted along it
HOXB6, sequence (P17509 132-218 K202E): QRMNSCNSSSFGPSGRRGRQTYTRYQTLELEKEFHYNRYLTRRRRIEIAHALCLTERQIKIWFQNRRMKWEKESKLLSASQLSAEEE

With AATTATAC, the binding signal is 11.1 upbm affinity estimate (log intensity, higher = more binding, comparable within an allelic series) in the experiment with PRRX1 [1] and 9.99 upbm affinity estimate (log intensity, higher = more binding, comparable within an allelic series) with HOXB6.
With GATATTAA, the binding signal with PAX4 [2] is 11.2 upbm affinity estimate (log intensity, higher = more binding, comparable within an allelic series); with PAX4 [3], 11.5 upbm affinity estimate (log intensity, higher = more binding, comparable within an allelic series); in the experiment with PAX4 [4], 11.2 upbm affinity estimate (log intensity, higher = more binding, comparable within an allelic series); in the experiment with PAX4 [5], 10.3 upbm affinity estimate (log intensity, higher = more binding, comparable within an allelic series); with PAX4 [6], 10.5 upbm affinity estimate (log intensity, higher = more binding, comparable within an allelic series); with PAX4 [7], 10.6 upbm affinity estimate (log intensity, higher = more binding, comparable within an allelic series).
Turning to GAGCTCGC, the binding signal was 9.35 upbm affinity estimate (log intensity, higher = more binding, comparable within an allelic series) with PAX4 [2]; 9.28 upbm affinity estimate (log intensity, higher = more binding, comparable within an allelic series) in the experiment with PAX4 [3]; 9.32 upbm affinity estimate (log intensity, higher = more binding, comparable within an allelic series) with PAX4 [4]; 9.23 upbm affinity estimate (log intensity, higher = more binding, comparable within an allelic series) with PAX4 [5]; 9.12 upbm affinity estimate (log intensity, higher = more binding, comparable within an allelic series) in the experiment with PAX4 [6]; 9.26 upbm affinity estimate (log intensity, higher = more binding, comparable within an allelic series) in the experiment with PAX4 [7].
Consider GTGAATTA, for which the binding signal was 11.6 upbm affinity estimate (log intensity, higher = more binding, comparable within an allelic series) in the experiment with PAX4 [2]; 12.2 upbm affinity estimate (log intensity, higher = more binding, comparable within an allelic series) with PAX4 [3]; 11.5 upbm affinity estimate (log intensity, higher = more binding, comparable within an allelic series) with PAX4 [4]; 10.5 upbm affinity estimate (log intensity, higher = more binding, comparable within an allelic series) with PAX4 [5]; 11 upbm affinity estimate (log intensity, higher = more binding, comparable within an allelic series) in the experiment with PAX4 [6]; 10.9 upbm affinity estimate (log intensity, higher = more binding, comparable within an allelic series) with PAX4 [7].
For the sequence TAGTATAA, the binding signal was 10.7 upbm affinity estimate (log intensity, higher = more binding, comparable within an allelic series) with PAX4 [2]; 10.8 upbm affinity estimate (log intensity, higher = more binding, comparable within an allelic series) with PAX4 [3]; 10.8 upbm affinity estimate (log intensity, higher = more binding, comparable within an allelic series) with PAX4 [4]; 10.5 upbm affinity estimate (log intensity, higher = more binding, comparable within an allelic series) with PAX4 [7].
For the sequence ACGAATTA, the binding signal with PAX4 [2] is 11.6 upbm affinity estimate (log intensity, higher = more binding, comparable within an allelic series); in the experiment with PAX4 [3] it was 12.1 upbm affinity estimate (log intensity, higher = more binding, comparable within an allelic series); in the experiment with PAX4 [4], 11.7 upbm affinity estimate (log intensity, higher = more binding, comparable within an allelic series); in the experiment with PAX4 [5], 10.3 upbm affinity estimate (log intensity, higher = more binding, comparable within an allelic series); in the experiment with PAX4 [6], 11 upbm affinity estimate (log intensity, higher = more binding, comparable within an allelic series); in the experiment with PAX4 [7], 10.8 upbm affinity estimate (log intensity, higher = more binding, comparable within an allelic series).
ACGTATTA: the binding signal with PAX4 [2] is 11.7 upbm affinity estimate (log intensity, higher = more binding, comparable within an allelic series); in the experiment with PAX4 [6], 11 upbm affinity estimate (log intensity, higher = more binding, comparable within an allelic series); with PAX4 [7], 11.1 upbm affinity estimate (log intensity, higher = more binding, comparable within an allelic series).
Take AATGCGAT: the binding signal is 10.8 upbm affinity estimate (log intensity, higher = more binding, comparable within an allelic series) with PAX4 [2]; 11 upbm affinity estimate (log intensity, higher = more binding, comparable within an allelic series) with PAX4 [3]; 10.2 upbm affinity estimate (log intensity, higher = more binding, comparable within an allelic series) in the experiment with PAX4 [5].
On to CACGTGGC, for which the binding signal with PRRX1 [1] is 9.17 upbm affinity estimate (log intensity, higher = more binding, comparable within an allelic series); with NKX2-6 it was 9.61 upbm affinity estimate (log intensity, higher = more binding, comparable within an allelic series); with PRRX1 [8], 9.4 upbm affinity estimate (log intensity, higher = more binding, comparable within an allelic series).
On to CGGAACCG, for which the binding signal with PRRX1 [1] was 9.35 upbm affinity estimate (log intensity, higher = more binding, comparable within an allelic series); with PITX2, 7.68 upbm affinity estimate (log intensity, higher = more binding, comparable within an allelic series); with PRRX1 [8] it was 9.26 upbm affinity estimate (log intensity, higher = more binding, comparable within an allelic series).
As to CGCGGGAC, the binding signal was 9.43 upbm affinity estimate (log intensity, higher = more binding, comparable within an allelic series) with PRRX1 [1] and 9.4 upbm affinity estimate (log intensity, higher = more binding, comparable within an allelic series) with PRRX1 [8].
Turning to GTCCCCCA, the binding signal with PRRX1 [1] is 9.39 upbm affinity estimate (log intensity, higher = more binding, comparable within an allelic series); in the experiment with NKX2-6, 9.42 upbm affinity estimate (log intensity, higher = more binding, comparable within an allelic series); with PRRX1 [8], 9.22 upbm affinity estimate (log intensity, higher = more binding, comparable within an allelic series).
